Experimental findings from PubChem BioAssay (NCI) are described below.

Compounds without any hit were thinned out: in the full panel of roughly 83,000, 20% have a hit.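 Results are percent growth after 48 hours of single-concentration exposure. 100 means growth as in untreated cells, lower positive values show inhibition; negative values down to -100 show cell death.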 Unmarked numbers belong to inactive results. Active and inactive are the calls of the source. Rule for the calls: active = growth percent below 10; inactive = the rest.

One test deals with ACHN renal. Description: NCI-60 one-dose screen, 48 h (100 = growth as untreated, 0 = no growth, -100 = all killed). The settings on record: 10 µM unless noted.
Consider `CCC(C)(C)C(=O)O[C@H]1C[C@@H](C)C=C2C=C[C@H](C)[C@H](CC[C@@H]3C[C@@H](O)CC(=O)O3)[C@H]21`, for which the growth is 14.7%.

As to `O=C1C(=O)c2ccc(Br)cc2-c2cc(Br)ccc21`, the growth was 39%. Consider `CCOC(=O)c1c(C)c(C(=O)OCC)n(C)c1C`, for which the growth was 95.6%. On the same count and under the same terms, the result for `COc1ncc(-c2ccc3nccc(C#CCN4CCN(S(C)(=O)=O)CC4)c3c2)cc1NS(=O)(=O)c1ccc(F)cc1F` reads 13.2%; that for `COc1ccc2c3c(c(OCCCN(C)C)nc2c1)-c1ccc(Cl)cc1C3=O`, -75.5% (active); that for `CC1=CC(=O)C(C(C)=Nc2ccccc2Cl)C(=O)O1` (stereo unspecified), 98.1%. Still for that read-out and setting: the result for `C=C(C[C@](O)(C(=O)/C=C/c1ccc(Cl)cc1)C(=O)OC)c1ccccc1` reads 72.2%; that for `Nc1ccc(C2=Nc3cccc4cccc(c34)S2)cc1`, 81.3%; that for `COc1cc(C2CC(c3ccc(C)cc3)=NN2C(C)=O)ccc1Oc1ccnc2cc(Cl)ccc12` (stereo unspecified), 32.2%.

For `CSc1ncc2ncn(C3OC(CO)C(O)C3O)c2n1` (stereo unspecified), the growth is 105%.

Turning to `COc1ccc2nc3cc(Cl)ccc3c(Nc3cc(C(C)C)c(O)cc3C)c2c1`, the growth was 61.6%.

Regarding `O=C(Nc1ccc(Cl)cc1Cl)Nc1ccc(-c2cccnc2)cc1N1CCC(CO)CC1`, the growth was 41.1%.

Consider `COc1ccc2c(c1)C(=O)c1c-2c(OCCCN(C)C)nc2cc(Br)ccc12`, for which the growth was 3.65% (active). Turning to `CC(O)c1nc2c(c(=O)n(C)c(=O)n2C)n1C` (stereo unspecified), the growth is 105%. Take `COc1cc(Oc2cc(-c3cccnc3)ccc2NC(=O)Nc2ccc(F)cc2F)cc(OC)c1OC`: the growth was 121%. Same read-out and setting: then `O=C(/C=C/c1ccccc1Cl)c1ccc(O)cc1`, with 78.9%.

In the case of `CN1CCN(Cc2ccc(NC(=O)c3[nH]ncc3Nc3ccnc4ccnn34)cc2)CC1`, the growth was 66.4%. On the same count and under the same terms, the result for `Cc1cc(C(C)(C)c2cc(C)c(O)c(CN(C)C)c2)cc(CN(C)C)c1O` reads 86.2%; that for `N#Cc1c(N)[nH]c(S)c1C#N`, 93.6%.

In another test the test system is CAKI-1 renal. The description is as above. The settings on record: 10 µM unless noted.
`c1cnc2ccc3ncccc3c2c1`: the growth is 90.3%. For the molecule `CCCCCCCCCCSc1ncnc2nc[nH]c12`, the growth was 69.4%. On the same count and under the same terms, the result for `Clc1ccc2c(Nc3ccc4oc(NCCN5CCCC5)nc4c3)ccnc2c1` reads 94.1%; that for `CCN(CC)CCCNCCCNc1cc(OC)cc2cccnc12`, 97.6%. As to `CCCCCCCCCCCCNc1ncnc2[nH]ncc12`, the growth is 66.2%. Same read-out and setting: then `CCCCCCCC/C=C/CCCCCCCC1=NC(C)(C)CN1CCO`, with 59.5%. Consider `O=C(CN1CCCCC1)Sc1nnc2sc3ccccc3n12`, for which the growth is 86.2%. As to `c1cncc(CNc2ccccc2-c2nnc(Nc3ccc4c(c3)OCO4)o2)c1`, the growth was 9.02% (active). Same read-out and setting: the result for `CC(=O)NC1(C(=O)O)CCCC1` reads 111%; that for `CCCCCCCCCCCCCCCCN=C(CC(=O)O)C(=O)O`, 104%; that for `c1ccc(N2CCN(c3nncc4ccccc34)CC2)nc1`, 109%. With `O=c1[nH]c(Cl)nc2c1cnn2-c1ccccc1`, the growth is 61.6%. With `ClC1=C(Cl)C(Cl)=C(Cl)C1=C/C=C/c1ccccc1`, the growth was -4.48% (active). Same read-out and setting: the result for `CN(CC(=O)N(Cc1ccc(C2CCCCC2)cc1)c1ccc(C(=O)O)cc1)S(=O)(=O)c1c(F)c(F)c(F)c(F)c1F` reads 89.9%.

As to `COc1ccc(C2CC(c3cccc(Nc4ccnc5cc(Cl)ccc45)c3)=NN2C=O)cc1` (stereo unspecified), the growth is 17.4%. The same measure, in the same setting: the result for `CCCCCCCCCCCCCCCCCC1=NC(C)(C)CN1CCO` reads -41% (active); that for `COc1ccc(CCN2CCCN3C2=Nc2ccccc2S3(=O)=O)cc1`, 46.5%. Take `CCOC(=O)c1cc(-c2cccnc2)nc2c(Cl)cc(Cl)cc12`: the growth was 105%. On the same count and under the same terms, then `CCC(C)(C)C(=O)O[C@H]1C[C@@H](C)C=C2C=C[C@H](C)[C@H](CC[C@@H]3C[C@@H](O)CC(=O)O3)[C@H]21`, with -33.5% (active); and `O=C1C(=O)c2ccc(Br)cc2-c2cc(Br)ccc21`, with 58.1%. Regarding `COc1ncc(-c2ccc3nccc(C#CCN4CCN(S(C)(=O)=O)CC4)c3c2)cc1NS(=O)(=O)c1ccc(F)cc1F`, the growth was 4.01% (active). As for `COc1ccc2c3c(c(OCCCN(C)C)nc2c1)-c1ccc(Cl)cc1C3=O`, the growth is 29.5%. For `C=C(C[C@](O)(C(=O)/C=C/c1ccc(Cl)cc1)C(=O)OC)c1ccccc1`, the growth is 68.5%.

In the case of `Nc1ccc(C2=Nc3cccc4cccc(c34)S2)cc1`, the growth is 75.7%. Still for that read-out and setting: the result for `COc1cc(C2CC(c3ccc(C)cc3)=NN2C(C)=O)ccc1Oc1ccnc2cc(Cl)ccc12` (stereo unspecified) reads 58.1%; that for `O=C(Nc1ccc(Cl)cc1Cl)Nc1ccc(-c2cccnc2)cc1N1CCC(CO)CC1`, 25.5%. As for `COc1ccc2c(c1)C(=O)c1c-2c(OCCCN(C)C)nc2cc(Br)ccc12`, the growth was 69.6%. On the same count and under the same terms, then `CC(O)c1nc2c(c(=O)n(C)c(=O)n2C)n1C` (stereo unspecified), with 89.2%; and `COc1cc(Oc2cc(-c3cccnc3)ccc2NC(=O)Nc2ccc(F)cc2F)cc(OC)c1OC`, with 94.3%; and `CN1CCN(Cc2ccc(NC(=O)c3[nH]ncc3Nc3ccnc4ccnn34)cc2)CC1`, with 75.4%. In the case of `Cc1cc(C(C)(C)c2cc(C)c(O)c(CN(C)C)c2)cc(CN(C)C)c1O`, the growth is 79.6%. On the same count and under the same terms, the result for `N#Cc1c(N)[nH]c(S)c1C#N` reads 98.5%.
